# Inconclusive results are not listed. Active and inactive are the calls of the source. The calls were made as follows: active = hit-call score of the fitted dose curve at least 0.9, where 1 is the maximum; inconclusive = response in the unintended direction; inactive = score below 0.9.
# Read-out: xenobiotic metabolism (CYP1A2), CYP1A2 (gene 1544)
# Test: CLD_CYP1A2_24hr: CellzDirect (CLD) Gene Expression Assay for xenobiotic metabolism (CYP1A2) at 24 hours (AID 2283683)
# Procedure: CLD_24hr is a cell-based, multiplexed-readout assay that uses hepatocyte, a human liver primary cell, with measurements taken at 24 hours after chemical dosing in a 96-well plate.CLD_CYP1A2_24hr is one of 16 assay component(s) measured or calculated from the CLD_24hr assay. It is designed to make measurements of mRNA induction, a form of inducible reporter, as detected with chemiluminescence signals by Quantitative Nuclease Protection Assay (qNPA) technology.Data from the assay component CLD_CYP1A2_24hr was analyzed at the endpoint, CLD_CYP1A2_24hr, in the positive analysis fitting direction relative to DMSO as the negative control and baseline of activity. Using a type of inducible reporter, gain-of-signal activity can be used to understand changes in the reporter gene as they relate to the gene CYP1A2. Furthermore, this assay endpoint can be referred to as a primary readout. To generalize the intended target to other relatable targets, this assay endpoint is annotated to the cyp intended target family, where subfamily is xenobiotic metabolism.
# Human hepatocyte cultures were treated daily for two consecutive days with fresh dosing solutions containing appropriate concentrations of the 320 ToxCast chemicals (chemical identities were blinded to CellzDirect and other ToxCast collaborators), vehicle control (0.2% DMSO), and positive control inducers as summarized in Table 1. Due to the large number of treatment groups and chemicals examined, the ToxCast chemicals were divided into two groups (spanning two independent cultures of hepatocytes from separate donor preparations (Hu778: ToxCast plates 1 and 2; Hu776: ToxCast plates 3 and 4). Each preparation of human hepatocyte cultures was treated with respective vehicle control, medium only control, set of six positive controls/reference chemicals for the five hepatic receptor pathways, and a subset of eight of the ToxCast chemicals (indoxacarb, pyrithiobac-sodium, norflurazon, cyhalofop-butyl, methomyl, thiram, acetochlor, and propiconazole). These replicate data, coupled with internal replicates designed within the blinded ToxCast chemical library, provided additional data to evaluate interindividual differences between hepatocyte preparations and their potential impact on chemical profiles.Cell morphology and integrity were evaluated using phase-contrast microscopy as an indicator of hepatocyte cell health (Tyson & Green, 1987). Cultures for each treatment group (i.e., media, vehicle [0.2% DMSO], positive control inducers [multiple concentrations], and the ToxCast chemicals [multiple concentrations]) were observed and cell morphology was assessed relative to vehicle control cultures at each harvest time point (0, 6, 24, or 48 h). […] Images were evaluated at the conclusion of the study to assess changes in cell integrity and account for the effects of chemical exposure on uncharacteristic changes in concentration-dependent gene expression profiles. The results from these determinations of apparent cytotoxicity were annotated (yes/no) alongside the corresponding qNPA data for reference.At the conclusion of each treatment period, hepatocyte cultures (96-well) were washed with 1 volume of HBSS, lysed by addition of 25 ul ArrayPlate lysis buffer (HTG, Tucson, AZ), and 70 ul/well of Denaturation Oil, denatured by incubation at 95C for 10 min, and frozen at approximately -70C until analysis by nuclease protection assay (qNPA) (Roberts et al., 2007). For qNPA analysis, cell lysates were thawed at 50C for approximately 30 min, qNPA probes were added, and samples were incubated at 95C for 10 min to begin the detection process by denaturing the target RNA, dissociating the duplexes and secondary structure hybridization. At the conclusion of the hybridization period, S1 nuclease reagent was added to each sample to digest all nonprotected nucleotides at 50C for 60-90 min. […]
Compound,AC50,outcome
CCCN(CCC)c1c([N+](=O)[O-])cc(C(F)(F)F)cc1[N+](=O)[O-],5.03 µM (active),
O=[N+]([O-])c1c(Cl)c(Cl)c(Cl)c(Cl)c1Cl,,inactive
CC1(c2ccc(Oc3ccccc3)cc2)OC(=O)N(Nc2ccccc2)C1=O (stereo not given),,inactive
CCc1ccc(C(=O)NN(C(=O)c2cc(C)cc(C)c2)C(C)(C)C)cc1,20 µM (active),
CNC(=O)CSP(=S)(OC)OC,,inactive
COC(=O)c1ccccc1S(=O)(=O)NC(=O)Nc1nc(C)nc(OC)n1,3.08 µM (active),
COc1cc(OC)nc(NC(=O)NS(=O)(=O)c2cc(NC=O)ccc2C(=O)N(C)C)n1,,inactive
CCOC1Oc2ccc(OS(C)(=O)=O)cc2C1(C)C (stereo not given),,inactive
O=S(=O)(O)C(F)(F)C(F)(F)C(F)(F)C(F)(F)C(F)(F)C(F)(F)C(F)(F)C(F)(F)F,,inactive
CCCN(CCOc1c(Cl)cc(Cl)cc1Cl)C(=O)n1ccnc1,0.378 µM (active),
OCCOc1ccccc1,,inactive
CCN(CC)C(=O)SCc1ccc(Cl)cc1,,inactive
CN1CSC(=S)N(C)C1,,inactive
CCC(C)(C)C(=O)OC1=C(c2ccc(Cl)cc2Cl)C(=O)OC12CCCCC2,,inactive
CCC(C)Nc1c([N+](=O)[O-])cc(C(C)(C)C)cc1[N+](=O)[O-] (stereo not given),3.05 µM (active),
CCS(=O)(=O)c1cccnc1S(=O)(=O)NC(=O)Nc1nc(OC)cc(OC)n1,,inactive
COC(=O)c1ccccc1CS(=O)(=O)NC(=O)Nc1nc(OC)cc(OC)n1,20 µM (active),
CC[C@H](C)[C@H]1O[C@]2(C=C[C@@H]1C)C[C@@H]1C[C@@H](C/C=C(\C)[C@@H](O[C@H]3C[C@H](OC)[C@@H](O[C@H]4C[C@H](OC)[C@@H](O)[C@H](C)O4)[C@H](C)O3)[C@@H](C)/C=C/C=C3\CO[C@@H]4[C@H](O)C(C)=C[C@@H](C(=O)O1)[C@]34O)O2 (tested in a mixture with another compound),,inactive
O=C(O)CCCOc1ccc(Cl)cc1Cl,,inactive
C[C@H]1[C@H](c2ccc(Cl)cc2)SC(=O)N1C(=O)NC1CCCCC1,5.84 µM (active),

Compound,AC50,outcome
O=C(O)COc1ccc(Cl)cc1Cl,,inactive
O=C(Nc1ccccc1)Nc1cnns1,6.13 µM (active),
O=C(O)C(F)(F)C(F)(F)C(F)(F)C(F)(F)C(F)(F)C(F)(F)C(F)(F)F,,inactive
Oc1cc(Cl)ccc1Oc1ccc(Cl)cc1Cl,,inactive
[2H]C1([2H])[n+]2ccccc2-c2cccc[n+]2C1([2H])[2H],,inactive
CC(C)(C)C(O)C(Oc1ccc(Cl)cc1)n1cncn1 (stereo not given),2.95 µM (active),
CC(C)N(C(=O)COc1nnc(C(F)(F)F)s1)c1ccc(F)cc1,,inactive
CC(C)(C)C(O)/C(=C\c1ccc(Cl)cc1Cl)n1cncn1 (stereo not given),0.825 µM (active),
CNC(=O)Oc1cccc(N=CN(C)C)c1,,inactive
COc1nn(CSP(=S)(OC)OC)c(=O)s1,3.12 µM (active),
CNC(=O)/C=C(\C)OP(=O)(OC)OC,,inactive
Clc1ccccc1-c1nnc(-c2ccccc2Cl)nn1,4.38 µM (active),
N#CN,,inactive
COP(=S)(OC)Oc1ccc(SC)c(C)c1,9.72 µM (active),
Cc1[nH]c(=O)n(C(C)(C)C)c(=O)c1Cl,20 µM (active),
CNC(=O)Oc1ccccc1OC(C)C,,inactive
COP(=O)(OC)OC=C(Cl)Cl,,inactive
CC(C)OC(=O)Nc1cccc(Cl)c1,2.34 µM (active),
CCC(C)(NC(=O)c1cc(Cl)c(C)c(Cl)c1)C(=O)CCl (stereo not given),,inactive
C#CCN1C(=O)COc2cc(F)c(N3C(=O)C4=C(CCCC4)C3=O)cc21,,inactive
